Inconclusive results are not listed. Active and inactive are the calls of the source. The calls were made as follows, unless noted: active = hit-call score of the fitted dose curve at least 0.9, where 1 is the maximum; inconclusive = response in the unintended direction; inactive = score below 0.9.
What was measured:
[1] = ATG_TCF_b_cat_CIS: Attagene CIS-FACTORIAL HepG2 Assay for human T-Cell-Factor with beta-catenin (TCF/b-cat) (AID 2282965; active = hit-call score of the fitted dose curve at least 0.9, where 1 is the maximum; inactive = score below 0.9); details: HepG2 TCF/beta-catenin cis-reporter transcription, actives raise or lower the signal
Method in brief: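 Endogenous transcription factor activity is captured through cis-promoter reporter constructs transiently introduced into human HepG2 liver cells. Induced reporter mRNA is measured after 24 h and fitted bidirectionally relative to DMSO.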

[2] = ATG_TAL_CIS: Attagene CIS-FACTORIAL HepG2 Assay for human TAL Basal Promoter (AID 2282966; active = hit-call score of the fitted dose curve at least 0.9, where 1 is the maximum; inactive = score below 0.9;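 also: background control endpoint measuring basal TAL promoter reporter mRNA not a specific factor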); details: HepG2 Attagene cis-factorial TAL promoter reporter; actives raise or lower the signal
Method in brief: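 HepG2, transient MRTU transfection, 24 h compound exposure; RNA → oligo(dT) RT → PCR → 6-FAM primer extension → HpaI digest → CE fluorescence. Bidirectional curve fit vs DMSO. Background-control readout.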

[3] = ATG_TGFb_CIS: Attagene CIS-FACTORIAL HepG2 Assay for human Transforming Growth Factor (TGF) (AID 2282967; active = hit-call score of the fitted dose curve at least 0.9, where 1 is the maximum; inactive = score below 0.9); details: HepG2 Attagene CIS TGFb reporter, mRNA transcription; actives raise or lower the signal
Method in brief: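 Transient MRTU transfection of HepG2 (FuGene 6). Dose 24 h. TriZol RNA, oligo(dT) RT, PCR, 6-FAM primer extension, HpaI cut, CE. Bidirectional fit, DMSO = baseline.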

[4] = molecular target: Nuclear receptor subfamily 1 group I member 3 (Homo sapiens) (UniProt Q14994); experiment: ATG_CAR_TRANS: Attagene TRANS-FACTORIAL HepG2 Assay for human Constitutive Androstane Receptor (CAR) (AID 2282969); details: HepG2 Attagene TRANS-FACTORIAL CAR reporter;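 also: activators raise reporter mRNA above DMSO so AC50 marks induction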
Method in brief: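 Signal is reporter mRNA induction relative to DMSO, measured 24 h after dosing by RT-PCR with fluorescent primer extension and capillary electrophoresis. Human HepG2 liver cells carried transiently transfected chimeric NR-Gal4/GAL4-UAS reporter constructs.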

[5] = molecular target: Estrogen receptor (Homo sapiens) (UniProt P03372); experiment: ATG_ERa_TRANS: Attagene TRANS-FACTORIAL HepG2 Assay for human Estrogen Receptor alpha (ERa) (AID 2282970); details: HepG2 Attagene TRANS ERa GAL4 reporter, mRNA
Method in brief: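 Reporter mRNA induction after 24 hours, detected by fluorescent RT-PCR and capillary electrophoresis, gives the read-out. Cells are HepG2 transiently transfected with GAL4-UAS reporter transcription units responding to chimeric NR-Gal4. Activity is taken as gain of signal over DMSO baseline.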

[6] = molecular target: X-box-binding protein 1 (Homo sapiens) (UniProt P17861); experiment: ATG_Xbp1_CIS: Attagene CIS-FACTORIAL HepG2 Assay for human X-box Binding Protein 1 (XBP1) (AID 2282972; active = hit-call score of the fitted dose curve at least 0.9, where 1 is the maximum; inactive = score below 0.9); details: HepG2 XBP1 cis-element reporter, Attagene multiplex; actives raise or lower the signal
Method in brief: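 Human hepatoma HepG2, cis-element reporter system, 24 h treatment; mRNA quantified by RT-PCR/CE fluorescence; fit relative to DMSO.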

[7] = ATG_M_19_TRANS: Attagene TRANS-FACTORIAL HepG2 Assay for M19 Transcription Factor (Internal Marker) (AID 2282974); details: HepG2 Attagene TRANS-FACTORIAL M19 internal marker reporter
Method in brief: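 Multiplexed TRANS format: HepG2 liver cells bearing transient GAL4-UAS reporter units, chemical treatment 24 h, reporter transcripts quantified by RT-PCR plus capillary electrophoresis. DMSO defines baseline.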

[8] = ATG_GAL4_TRANS: Attagene TRANS-FACTORIAL HepG2 Assay for GAL4 (Internal Marker) (AID 2282976); details: HepG2 Attagene TRANS GAL4 internal marker reporter
Method in brief: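 RT-PCR/capillary electrophoresis readout of reporter mRNA. HepG2, transient MRTU transfection (GAL4-UAS reporters), 24 h compound exposure. Background-control endpoint, positive direction vs DMSO baseline.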

[9] = molecular target: Bile acid receptor (Homo sapiens) (UniProt Q96RI1); experiment: ATG_FXR_TRANS: Attagene TRANS-FACTORIAL HepG2 Assay for Farnesoid X Receptor (FXR) (AID 2282979); details: HepG2 Attagene TRANS FXR-GAL4 reporter transcription;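 also: hits raise reporter mRNA above DMSO so AC50 marks FXR activation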
Method in brief: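 Read-out: fluorescent reporter transcripts quantified by capillary electrophoresis after RT-PCR of total RNA. Source cells were HepG2 transiently carrying chimeric NR-GAL4 plus GAL4-UAS reporter units, dosed 24 h. Activity fitted upward relative to DMSO baseline.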

[10] = molecular target: Oxysterols receptor LXR-beta (Homo sapiens) (UniProt P55055); experiment: ATG_LXRb_TRANS: Attagene TRANS-FACTORIAL HepG2 Assay for human Liver X Receptor beta (LXRb) (AID 2282981); details: HepG2 Attagene TRANS GAL4-LXRb reporter, mRNA
Method in brief: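 After 24 h chemical treatment of transfected HepG2 cells carrying exogenous NR-Gal4 chimeras, reporter mRNA was quantified by fluorescent RT-PCR and capillary electrophoresis; activity taken as increase over DMSO controls.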

[11] = molecular target: Nuclear receptor subfamily 4 group A member 2 (Homo sapiens) (UniProt P43354); experiment: ATG_NURR1_TRANS: Attagene TRANS-FACTORIAL HepG2 Assay for human Nuclear Receptor Related Protein 1 (NURR1) (AID 2282985); details: HepG2 Attagene TRANS reporter, mRNA readout
Method in brief: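 Reporter transcript induction, measured by RT-PCR with fluorescent labelling, HpaI digestion and capillary electrophoresis, after 24 hr dosing of human HepG2 cells transiently expressing an exogenous NR-Gal4 fusion with GAL4-UAS-driven reporters; DMSO as baseline.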

[12] = molecular target: Estrogen-related receptor gamma (Homo sapiens) (UniProt P62508); experiment: ATG_ERRg_TRANS: Attagene TRANS-FACTORIAL HepG2 Assay for human Estrogen-Related Receptor gamma (ERRg) (AID 2282977); details: HepG2 Attagene TRANS reporter, ERRg transactivation;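 also: hits increase reporter signal over DMSO so potencies reflect activators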
Method in brief: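 Induction of reporter transcripts through a chimeric NR-Gal4 protein is quantified in transfected human HepG2 liver cells after 24 h chemical exposure, using RT-PCR with capillary electrophoresis detection and DMSO as baseline.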

[13] = molecular target: Oxysterols receptor LXR-alpha (Homo sapiens) (UniProt Q13133); experiment: ATG_LXRa_TRANS: Attagene TRANS-FACTORIAL HepG2 Assay for human Liver X Receptor alpha (LXRa) (AID 2282980); details: HepG2 Attagene TRANS reporter, LXRa transactivation
Method in brief: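 Read-out: reporter transcript levels by RT-PCR plus capillary electrophoresis, fluorescence intensity. Transiently transfected HepG2, exogenous NR-GAL4 chimera, GAL4-UAS reporters; 24 h compound exposure. Activity = increase over DMSO negative control.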

[14] = molecular target: Hepatocyte nuclear factor 4-alpha (Homo sapiens) (UniProt P41235); experiment: ATG_HNF4a_TRANS: Attagene TRANS-FACTORIAL HepG2 Assay for human Hepatocyte Nuclear Factor 4 alpha (HNF4a) (AID 2282982); details: HepG2 HNF4a transactivation reporter, mRNA readout
Method in brief: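 Activity of an exogenous HNF4a–Gal4 fusion scored as induced GAL4-UAS reporter transcripts after 24 h chemical exposure of transfected human HepG2 cells. Read-out via RT-PCR with 6-FAM labelling and capillary electrophoresis; rise over DMSO baseline.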

[15] = ATG_M_06_TRANS: Attagene TRANS-FACTORIAL HepG2 Assay for M06 Transcription Factor (Internal Marker) (AID 2282983); details: HepG2 Attagene TRANS M06 internal marker reporter
Method in brief: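 Read-out: fluorescent reporter cDNA fragments resolved by capillary electrophoresis after RT-PCR and HpaI cut. Source cells were HepG2 carrying transfected multi-reporter GAL4 constructs, dosed 24 h. Increase over DMSO control analysed.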

[16] = molecular target: Transcriptional activator Myb (Homo sapiens) (UniProt P10242); experiment: ATG_Myb_CIS: Attagene CIS-FACTORIAL HepG2 Assay for human Myeloblastosis (Myb) Proto-Oncogene Transcription Factor (AID 2282986; active = hit-call score of the fitted dose curve at least 0.9, where 1 is the maximum; inactive = score below 0.9); details: HepG2 Attagene CIS-FACTORIAL Myb reporter transcription; actives raise or lower the signal
Method in brief: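 Using HepG2 liver cells bearing transiently transfected cis-promoter reporter constructs, the assay measures induction or loss of reporter mRNA after 24 hours of dosing. Detection used fluorescently labeled RT-PCR products separated by capillary electrophoresis.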

[17] = ATG_M_32_TRANS: Attagene TRANS-FACTORIAL HepG2 Assay for M32 Transcription Factor (Internal Marker) (AID 2282984); details: HepG2 Attagene TRANS M32 internal marker reporter;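 also: transcript level of a background control reporter unit measured by RT-PCR and capillary electrophoresis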
Method in brief: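 Internal background reporter in transfected HepG2: after 24 h chemical exposure, RNA reverse-transcribed, reporter cDNA amplified, fluorescently labelled and HpaI-cut, then sized by capillary electrophoresis. Gain of signal fitted against DMSO control.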

[18] = molecular target: Glucocorticoid receptor (Homo sapiens) (UniProt P04150); experiment: ATG_GR_TRANS: Attagene TRANS-FACTORIAL HepG2 Assay for human Glucocorticoid Receptor (GR) (AID 2282978); details: HepG2 Attagene TRANS GR reporter, mRNA transcription;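 also: activators score as hits since higher reporter transcript over DMSO is fitted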
Method in brief: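 Transiently transfected HepG2 cells express chimeric NR-GAL4 proteins acting on GAL4-UAS reporter units. Compounds are applied for 24 h. mRNA induction over DMSO is measured by capillary electrophoresis.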

[19] = molecular target: Steroid hormone receptor ERR1 (Homo sapiens) (UniProt P11474); experiment: ATG_ERRa_TRANS: Attagene TRANS-FACTORIAL HepG2 Assay for human Estrogen-Related Receptor alpha (ERRa) (AID 2282971); details: HepG2 Attagene TRANS reporter, ERRa transactivation
Method in brief: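 Transfected HepG2, 24 h dosing, ERRa-Gal4 chimera driving GAL4-UAS reporter. Readout: reporter mRNA via RT-PCR plus capillary electrophoresis (fluorescence). Positive direction vs DMSO control.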

Measured: AC50

Sequence of Oxysterols receptor LXR-alpha (Homo sapiens) (Q13133 whole entry, looked up, the tested form may be a part): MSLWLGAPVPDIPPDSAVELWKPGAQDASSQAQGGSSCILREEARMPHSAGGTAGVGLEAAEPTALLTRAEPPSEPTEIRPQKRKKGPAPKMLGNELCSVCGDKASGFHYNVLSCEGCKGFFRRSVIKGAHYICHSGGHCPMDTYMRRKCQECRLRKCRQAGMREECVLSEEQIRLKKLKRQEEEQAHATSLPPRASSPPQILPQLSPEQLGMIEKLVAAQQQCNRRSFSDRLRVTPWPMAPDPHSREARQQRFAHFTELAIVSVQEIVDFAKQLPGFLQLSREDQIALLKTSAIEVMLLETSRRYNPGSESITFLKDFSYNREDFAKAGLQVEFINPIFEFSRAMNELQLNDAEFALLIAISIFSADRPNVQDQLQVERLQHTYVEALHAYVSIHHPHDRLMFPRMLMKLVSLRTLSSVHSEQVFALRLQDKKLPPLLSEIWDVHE
Sequence of X-box-binding protein 1 (Homo sapiens) (P17861 whole entry, looked up): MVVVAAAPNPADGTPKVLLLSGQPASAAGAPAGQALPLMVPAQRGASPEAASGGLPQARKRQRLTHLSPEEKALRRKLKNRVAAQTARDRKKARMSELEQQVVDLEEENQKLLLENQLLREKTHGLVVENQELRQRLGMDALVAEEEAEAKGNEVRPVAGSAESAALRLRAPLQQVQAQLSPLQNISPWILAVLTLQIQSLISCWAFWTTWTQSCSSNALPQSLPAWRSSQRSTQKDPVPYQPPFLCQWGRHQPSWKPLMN
Sequence of Nuclear receptor subfamily 1 group I member 3 (Homo sapiens) (Q14994 whole entry, looked up, the tested form may be a part): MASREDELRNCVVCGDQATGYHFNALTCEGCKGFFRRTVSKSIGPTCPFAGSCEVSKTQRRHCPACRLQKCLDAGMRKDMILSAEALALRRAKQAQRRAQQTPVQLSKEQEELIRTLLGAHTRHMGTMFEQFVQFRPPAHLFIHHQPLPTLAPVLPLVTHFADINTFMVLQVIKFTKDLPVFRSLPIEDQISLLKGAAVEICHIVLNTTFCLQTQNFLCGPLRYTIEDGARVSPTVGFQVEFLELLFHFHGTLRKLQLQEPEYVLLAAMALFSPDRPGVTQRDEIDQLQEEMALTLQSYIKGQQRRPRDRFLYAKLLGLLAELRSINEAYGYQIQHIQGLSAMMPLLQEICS
Sequence of Transcriptional activator Myb (Homo sapiens) (P10242 whole entry, looked up): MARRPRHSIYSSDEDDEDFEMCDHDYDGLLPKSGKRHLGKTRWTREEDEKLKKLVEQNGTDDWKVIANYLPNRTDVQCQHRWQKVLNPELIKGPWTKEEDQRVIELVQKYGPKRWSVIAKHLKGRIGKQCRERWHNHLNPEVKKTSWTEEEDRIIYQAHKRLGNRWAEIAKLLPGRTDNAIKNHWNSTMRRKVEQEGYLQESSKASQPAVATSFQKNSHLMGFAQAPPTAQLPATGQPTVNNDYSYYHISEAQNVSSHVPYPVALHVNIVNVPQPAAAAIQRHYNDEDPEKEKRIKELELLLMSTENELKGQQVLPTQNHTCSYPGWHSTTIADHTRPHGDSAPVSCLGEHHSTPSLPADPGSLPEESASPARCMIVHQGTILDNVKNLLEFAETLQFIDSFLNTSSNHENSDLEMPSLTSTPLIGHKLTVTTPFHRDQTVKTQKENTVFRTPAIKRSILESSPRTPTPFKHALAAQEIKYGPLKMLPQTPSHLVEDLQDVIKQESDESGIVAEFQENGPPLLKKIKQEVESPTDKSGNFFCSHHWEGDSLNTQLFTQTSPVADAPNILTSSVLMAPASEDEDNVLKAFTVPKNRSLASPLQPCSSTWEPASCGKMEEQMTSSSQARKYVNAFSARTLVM
Sequence of Bile acid receptor (Homo sapiens) (Q96RI1 whole entry, looked up, the tested form may be a part): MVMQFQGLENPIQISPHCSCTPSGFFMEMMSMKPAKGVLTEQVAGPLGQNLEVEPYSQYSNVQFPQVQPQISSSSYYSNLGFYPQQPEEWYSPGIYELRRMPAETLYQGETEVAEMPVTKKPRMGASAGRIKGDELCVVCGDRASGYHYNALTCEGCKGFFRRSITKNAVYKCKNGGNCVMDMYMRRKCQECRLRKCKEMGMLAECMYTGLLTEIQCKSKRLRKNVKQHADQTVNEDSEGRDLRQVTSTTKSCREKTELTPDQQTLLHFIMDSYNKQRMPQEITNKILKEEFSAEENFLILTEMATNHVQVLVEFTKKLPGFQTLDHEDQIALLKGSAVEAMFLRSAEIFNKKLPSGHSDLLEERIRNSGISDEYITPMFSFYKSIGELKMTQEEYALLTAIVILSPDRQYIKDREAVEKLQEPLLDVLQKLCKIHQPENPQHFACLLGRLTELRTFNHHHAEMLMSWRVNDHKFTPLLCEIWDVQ
Sequence of Oxysterols receptor LXR-beta (Homo sapiens) (P55055 whole entry, looked up, the tested form may be a part): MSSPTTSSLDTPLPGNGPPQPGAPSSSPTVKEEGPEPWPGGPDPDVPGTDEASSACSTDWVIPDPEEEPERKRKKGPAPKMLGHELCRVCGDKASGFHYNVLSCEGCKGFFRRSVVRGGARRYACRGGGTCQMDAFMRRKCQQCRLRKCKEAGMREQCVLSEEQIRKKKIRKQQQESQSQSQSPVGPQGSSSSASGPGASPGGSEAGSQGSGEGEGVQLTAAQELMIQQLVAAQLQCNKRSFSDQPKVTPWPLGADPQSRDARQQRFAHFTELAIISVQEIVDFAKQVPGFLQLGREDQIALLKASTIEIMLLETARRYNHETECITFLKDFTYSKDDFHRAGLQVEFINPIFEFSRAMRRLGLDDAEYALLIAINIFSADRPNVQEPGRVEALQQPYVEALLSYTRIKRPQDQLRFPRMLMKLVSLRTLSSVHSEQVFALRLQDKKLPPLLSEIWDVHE
Sequence of Hepatocyte nuclear factor 4-alpha (Homo sapiens) (P41235 whole entry, looked up, the tested form may be a part): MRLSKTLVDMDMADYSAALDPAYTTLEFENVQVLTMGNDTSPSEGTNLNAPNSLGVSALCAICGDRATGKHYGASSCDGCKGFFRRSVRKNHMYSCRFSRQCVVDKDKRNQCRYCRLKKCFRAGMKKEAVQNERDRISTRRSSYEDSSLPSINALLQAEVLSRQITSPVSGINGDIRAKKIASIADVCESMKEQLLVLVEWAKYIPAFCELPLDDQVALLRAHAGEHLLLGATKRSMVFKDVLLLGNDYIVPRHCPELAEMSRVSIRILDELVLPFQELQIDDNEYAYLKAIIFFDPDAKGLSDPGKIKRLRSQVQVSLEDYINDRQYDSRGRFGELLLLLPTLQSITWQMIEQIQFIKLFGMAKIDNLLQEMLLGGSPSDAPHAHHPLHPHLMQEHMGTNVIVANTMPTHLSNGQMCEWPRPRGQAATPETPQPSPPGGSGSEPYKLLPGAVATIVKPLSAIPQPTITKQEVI
Sequence of Nuclear receptor subfamily 4 group A member 2 (Homo sapiens) (P43354 whole entry, looked up, the tested form may be a part): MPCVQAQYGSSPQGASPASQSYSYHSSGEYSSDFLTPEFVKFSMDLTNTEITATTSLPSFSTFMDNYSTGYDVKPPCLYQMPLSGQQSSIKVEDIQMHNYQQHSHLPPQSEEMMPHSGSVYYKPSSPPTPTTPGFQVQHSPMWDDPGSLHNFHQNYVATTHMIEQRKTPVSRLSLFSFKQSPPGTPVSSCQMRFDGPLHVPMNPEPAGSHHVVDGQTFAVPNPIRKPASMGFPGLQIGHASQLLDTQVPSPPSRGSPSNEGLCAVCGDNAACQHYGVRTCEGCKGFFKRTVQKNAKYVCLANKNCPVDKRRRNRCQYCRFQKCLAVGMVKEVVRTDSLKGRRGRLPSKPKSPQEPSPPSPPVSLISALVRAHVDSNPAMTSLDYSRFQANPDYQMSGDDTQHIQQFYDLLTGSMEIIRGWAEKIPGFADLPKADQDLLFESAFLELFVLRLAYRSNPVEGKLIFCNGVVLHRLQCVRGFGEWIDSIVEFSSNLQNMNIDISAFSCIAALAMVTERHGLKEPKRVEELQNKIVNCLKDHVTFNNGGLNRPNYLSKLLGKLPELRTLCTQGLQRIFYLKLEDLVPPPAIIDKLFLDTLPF
Sequence of Estrogen receptor (Homo sapiens) (P03372 whole entry, looked up, the tested form may be a part): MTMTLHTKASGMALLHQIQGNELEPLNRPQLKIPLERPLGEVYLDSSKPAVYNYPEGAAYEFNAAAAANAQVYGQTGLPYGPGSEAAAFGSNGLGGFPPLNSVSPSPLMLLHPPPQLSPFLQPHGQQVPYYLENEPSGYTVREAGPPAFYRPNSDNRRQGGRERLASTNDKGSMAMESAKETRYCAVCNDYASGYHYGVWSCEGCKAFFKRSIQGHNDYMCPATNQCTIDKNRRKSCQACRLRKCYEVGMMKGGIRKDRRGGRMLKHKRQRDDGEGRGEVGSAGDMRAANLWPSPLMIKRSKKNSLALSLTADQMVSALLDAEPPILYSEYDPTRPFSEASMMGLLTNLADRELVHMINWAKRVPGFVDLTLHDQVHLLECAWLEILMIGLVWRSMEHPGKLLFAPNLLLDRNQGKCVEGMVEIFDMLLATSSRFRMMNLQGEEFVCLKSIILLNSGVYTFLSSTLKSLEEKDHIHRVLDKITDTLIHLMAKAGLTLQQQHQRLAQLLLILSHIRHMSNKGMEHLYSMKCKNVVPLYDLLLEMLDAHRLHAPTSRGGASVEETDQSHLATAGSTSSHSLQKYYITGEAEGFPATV
Sequence of Estrogen-related receptor gamma (Homo sapiens) (P62508 whole entry, looked up, the tested form may be a part): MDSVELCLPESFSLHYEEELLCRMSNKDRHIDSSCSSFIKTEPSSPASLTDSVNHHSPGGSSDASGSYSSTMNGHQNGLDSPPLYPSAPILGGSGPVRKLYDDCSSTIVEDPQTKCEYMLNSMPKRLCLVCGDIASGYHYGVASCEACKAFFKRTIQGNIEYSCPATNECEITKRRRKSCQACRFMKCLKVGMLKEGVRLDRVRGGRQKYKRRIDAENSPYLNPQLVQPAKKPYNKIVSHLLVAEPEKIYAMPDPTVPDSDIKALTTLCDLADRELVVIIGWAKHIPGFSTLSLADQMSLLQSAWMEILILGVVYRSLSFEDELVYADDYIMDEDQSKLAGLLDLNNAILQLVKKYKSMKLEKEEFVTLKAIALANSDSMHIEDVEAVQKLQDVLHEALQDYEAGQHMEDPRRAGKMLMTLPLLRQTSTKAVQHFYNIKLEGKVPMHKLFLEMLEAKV

CCC(C)(O)CCCC(C)C (configuration not stated)
not listed: [12] | [13] | [14] | [15] | [16] | [17] | [18] | [19]
inactive: all other assays above

CN(C)c1ccc2nc3ccc(=[N+](C)C)cc-3sc2c1
not listed: [7] | [8] | [17] | [18] | [19]
inactive: all other assays above

CCc1occc(=O)c1O
inactive: [1] | [2] | [3] | [5] | [6] | [8] | [9] | [17] | [16]

CO[Si](C)(C)OC
active: [16] 151 µM
not listed: [7] | [9] | [10] | [11] | [13] | [17] | [19]
inactive: all other assays above

CCC[Si](OC)(OC)OC
not listed: [4] | [8] | [9] | [12] | [15] | [18]
inactive: all other assays above

CC(=O)OCC=C(C)C
not listed: [9] | [10] | [11] | [12] | [17] | [19]
inactive: all other assays above

O=C(O)CCC(=O)O
inactive: [1] | [2] | [3] | [5] | [6] | [7] | [8] | [13] | [11]

Nc1ccc(C(=O)O)cc1
inactive: [1] | [2] | [3] | [5] | [6] | [8] | [14] | [11] | [16]

Cc1ccc(C)c(OCCCC(C)(C)C(=O)O)c1
active: [5] 20.2 µM
not listed: [4] | [7] | [9] | [11] | [12] | [18] | [19]
inactive: all other assays above

From PubChem BioAssay (EPA / NIEHS)
